# Shown are actives, neighbours in structure and some others; about 1.5% of the full set was active somewhere.
# MCL1 BIM primary: MCL1-BIM-BH3 interaction inhibition (human); Q07820; GST-MCL1 / FITC-Bim-BH3 fluorescence polarization; inhibition, % at 10.9 µM; 320,000 tested, 0.68% active;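 active = inhibition above the mean inhibition of all tested compounds plus 3 SD, set per campaign, cut at about 40% in these data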;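 also: 0% = DMSO wells and 100% = unlabeled Bim-BH3 peptide control; higher means more loss of mP so more displacement of Bim peptide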
# EBV gp42 block: inhibitors of Epstein-Barr virus glycoprotein 42; Q1HVG2; Fluorescence polarization binding assay, mP read-out; inhibition, % (tested at 21.74 µM); 220,000 tested, 0.42% active; in the data active = inhibition above about 50%
# GLD-1 TGE inh: GLD-1-TGE RNA interaction inhibition (C. elegans) | inhibition, % at 5.96 µM | AID 2280 | 320,000 tested, 0.44% active | purified GLD-1 + fluorescein TGE RNA, fluorescence polarization;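 active = percent inhibition above a per-plate cutoff, the plate mean of test compounds plus 3 SD, cut at about 30% in these data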;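 also: 0% = DMSO wells with GLD-1 and probe and 100% = wells lacking GLD-1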
# Target sequence (Q17339 whole entry, looked up): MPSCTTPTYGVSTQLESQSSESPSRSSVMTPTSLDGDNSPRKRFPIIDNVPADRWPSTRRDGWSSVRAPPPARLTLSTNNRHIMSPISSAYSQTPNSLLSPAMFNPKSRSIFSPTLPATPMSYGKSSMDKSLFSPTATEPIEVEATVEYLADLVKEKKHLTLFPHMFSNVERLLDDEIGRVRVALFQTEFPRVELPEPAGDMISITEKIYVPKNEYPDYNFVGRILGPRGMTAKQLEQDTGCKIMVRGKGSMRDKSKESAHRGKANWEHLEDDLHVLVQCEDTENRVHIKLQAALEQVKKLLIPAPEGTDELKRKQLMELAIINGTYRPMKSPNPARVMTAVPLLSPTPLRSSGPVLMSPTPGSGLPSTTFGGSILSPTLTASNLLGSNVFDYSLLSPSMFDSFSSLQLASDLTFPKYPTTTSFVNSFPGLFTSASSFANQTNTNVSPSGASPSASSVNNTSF
# Bcl-xL primary: Bcl-xL (human) inhibition; inhibition, % at 10.9 µM; 320,000 tested, 0.7% active; Q07817; GST-Bcl-xL / FITC-Bim BH3 peptide fluorescence polarization;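 active = inhibition above the mean of all tested compounds plus 3 SD, cutoff set per campaign, cut at about 30% in these data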;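 also: 0% = DMSO wells and 100% = unlabeled Bim-BH3 peptide competitor; inhibitors lower millipolarization by displacing the labeled peptide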
# MEX-5 binding: C. elegans MEX-5 TCR-2 RNA binding activity; Q9XUB2; MEX-5/FITC-TCR2 RNA binding, fluorescence polarization; stronger effect = lower value; activity score (negative = inhibition of binding), % at 10 µM; 300,000 tested, 0.38% active;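 active = inhibition past about -25% in most replicates, and total fluorescence under double the plate's negative control median, limit read from the data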;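 also: 0% = DMSO and -100% = 5 µM competing unlabeled TCR2 RNA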
# E coli Lon inh: inhibitors of E. coli Lon protease; P0A9M0; purified E. coli Lon protease, fluorescence polarization; inhibition, % at 7.94 µM; 360,000 tested, 0.42% active; AID 602123; in the data active = inhibition above about 13%, passing the limit was not always enough;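 also: 0% = enzyme with probe and DMSO and 100% = no enzyme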
# BCLXL inh confirm: Bcl-xL (human) inhibition, MCL1 counter-screen confirmation. shares compounds with MCL1 BIM primary. inhibition, % at 10.9 µM. GST-Bcl-xL / FITC-Bim BH3 peptide FP binding. 1,700 tested, 54% active;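 active = inhibition above a cutoff equal to the mean inhibition of all tested compounds plus 3 SD, cut at about 30% in these data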;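 also: 0% = DMSO wells and 100% = unlabeled Bim BH3 control peptide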
# MCL1 BIM confirm: confirmation of human MCL1 and BIM-BH3 interaction inhibitors. shares compounds with MCL1 BIM primary. GST-MCL1 / FITC-Bim-BH3 fluorescence polarization. inhibition, % at 10.9 µM. 1,700 tested, 61% active. AID 2168;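 active = inhibition above the average of all tested compounds plus 3 SD, cut at about 40% in these data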;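 also: 0% = DMSO wells and 100% = unlabeled Bim-BH3 control peptide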
# Active calls of the source: *; ? = inconclusive; nt = no result shown.
SMILES,MCL1 BIM primary,EBV gp42 block,GLD-1 TGE inh,Bcl-xL primary,MEX-5 binding,E coli Lon inh,BCLXL inh confirm,MCL1 BIM confirm
C=CCNc1nc2cc(-c3cccc(NC(C)=O)c3)sc2c(=O)n1C,nt,nt,nt,nt,nt,-1.6,nt,nt
Cc1cccc(C)c1NC(=O)CSc1nc2ccccc2c(=O)[nH]1,12.4,-11.3,0.7,6.5,0.2,12.7,nt,nt
Cc1cc2oc3c(c(=O)c2cc1C)C(c1ccc(F)cc1)N(CCCN1CCOCC1)C3=O (stereo not given),4.2,-6.6,-0.2,1.2,-3.1,-5.9,nt,nt
CC(C)(C)OC(=O)C[C@H]1C/C=C\C[C@H](CC(=O)N(CCO)Cc2ccccc2)C(=O)NC[C@H](c2ccccc2)OC1=O,nt,nt,8.2,nt,nt,3.4,nt,nt
CCOCCCNC(=O)C(NC(=O)CNC(C)=O)c1ccc(Cl)cc1 (stereo not given),1.9,-11.1,0.1,2.6,-2.7,-1.7,nt,nt
Cc1ccc2occ(CN3CCN(Cc4ccccc4)CC3)c(=O)c2c1,-9.1,-2.5,3.3,-2.8,-0.3,nt,nt,nt
Cc1ccc(C)c(NC(=O)C2CC=CCC2C(=O)O)c1 (stereo not given),1.6,-4.3,-7.7,8.3,1.2,-2.4,nt,nt
O=C1c2cccc3c([N+](=O)[O-])ccc(c23)C(=O)N1O,48.3*,nt,15.4,57.1*,-13.1,42.8,43.3*,58.2*
CN(C)S(=O)(=O)c1ccc(NC(=S)NC(=O)Cc2ccccc2)cc1,4.9,-1.3,-3.8,4.0,0.2,0.8,nt,nt
COc1ccc(OC)c(CN2CCSCC2)c1,nt,nt,nt,nt,0.1,3.3,nt,nt
O=C(NCCO)c1ccc2nc(-c3ccco3)c(-c3ccco3)nc2c1,56.5*,-4.1,20.6,42.9*,-38.7*,18.4,59.6*,77.4*
O=c1nc2s/c(=C\c3ccco3)c(=O)n2nc1Cc1ccc(F)cc1,53.1*,-3.8,-3.9,12.6,0.1,-18.8,26.6,68.0*
O=C(c1ccco1)N(CC1CCCO1)c1nc(-c2ccccc2)cs1 (stereo not given),2.4,-3.3,9.3,5.8,-0.3,0.2,nt,nt
CC(C)COc1ncnc2c1sc1nc3c(cc12)COC(C)(C)C3,6.3,-17.8,3.2,1.1,0.9,nt,nt,nt
CCOC(=O)C1(Cc2cccc(Cl)c2)CCCN(C(=O)c2cc(C)on2)C1 (stereo not given),nt,nt,nt,nt,0.0,3.6,nt,nt
c1coc(-c2nc3ccccc3nc2-c2ccco2)c1,60.5*,-0.1,9.7,33.6*,?,6.6,33.6*,42.3*
O=C(NCCc1ccccc1)c1ccc2nc(-c3ccco3)c(-c3ccco3)nc2c1,40.0*,54.6*,8.2,28.9,-0.6,3.3,42.5*,75.0*
O=C(CN1CCCc2ccccc21)NCc1ccccc1Cl,68.1*,-19.0,-64.3,61.9*,-0.7,-25.4,10.7,-2.3
COc1ccc(NC(=O)c2ccc(-c3nn(C)c(=O)c4ccccc34)cc2)cc1,45.2*,-2.2,4.8,15.8,-2.4,-1.8,-3.7,-6.6
O=C1C=CC(=Nc2ccc3c(c2)Cc2cc(F)ccc2-3)O1,nt,nt,nt,nt,nt,-9.2,nt,nt
COc1ccc(CN2C(=O)Cc3c2nc(N)c2c(N)nc(N4CCCCC4)c(C#N)c32)cc1,65.8*,20.7,16.1,44.5*,-2.5,nt,5.6,-4.4
C/C(=C\c1ccccc1)C1Nc2cccc3cccc(c23)N1,40.6*,nt,10.8,25.4,nt,nt,19.8,20.1
O=C1/C(=C/C=C/c2ccco2)SC(=S)N1NS(=O)(=O)c1ccccc1,82.5*,-11.5,-6.2,66.9*,nt,17.5,45.0*,72.9*
CC(C(=O)O)N1C(=O)/C(=C/C=C/c2ccco2)SC1=S (stereo not given),82.9*,nt,-4.2,49.6*,-86.7*,8.5,58.2*,86.7*
O=[N+]([O-])c1ccc(C(=S)N2CCN(c3ccc(F)cc3)CC2)cc1,11.1,-13.7,-6.6,1.8,2.2,5.5,nt,nt
Cc1ccc(C(=O)COC(=O)COc2ccc(C)c(C)c2)cc1,nt,nt,nt,nt,0.4,-10.0,nt,nt
